Bioassay records from PubChem BioAssay.
Rows were chosen to be rich in hits. Some 6.5% of all compounds tested hit in one or more screens of this group.
Abs 340nm = compound absorbs light at 340 nm; compound absorbance at 340 nm, fold over control; 65,000 tested, under 10 active; fold change at 10 µM;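 active means at 10 µM dose, initial 340 nm absorbance at least 2 fold that of control wells; inactive means change under 2 fold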;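 further: initial absorbance extrapolated from kinetic A340 decline of NADH oxidation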
Spn MK inh = S. pneumoniae mevalonate kinase inhibition | inhibition, % at 10 µM | 0.48% of 65,000 active | purified MK, PK/LDH-coupled NADH absorbance 340 nm;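 active means ranked among the strongest by inhibition in the single 10 µM screen, a fixed top-ranked set picked for dose follow-up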
NADH coupling = blocks coupling enzymes of NAD/NADH assays | coupled PK/LDH NADH assays, four targets | IC50, µM (top dose mostly 10 µM) | 0.02% of 65,000 active;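 active means single-dose screening hits from any of four coupled enzyme assays that gave an IC50 when retested across doses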;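 further: the DPM-DC format reads NADH fluorescence rather than 340 nm absorbance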
Spn DPM-DC inh = S. pneumoniae DPM-DC inhibition; purified DPM-DC, PK/LDH coupled NADH fluorescence; calls only at 10 µM; 0.49% of 65,000 active;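 active means the 320 compounds with the highest percent inhibition in the single-dose primary screen, excluding strongly autofluorescent ones, cut at about 32% in these data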;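 further: kinetic rate of NADH fluorescence loss reporting ADP formed by the decarboxylase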
Fluor 339 460 = intrinsic fluorescence of library compounds, ex339/em460 – biochemical, MLSMR library, data from DPM-DC assay, artefact control, profiling panel; compound autofluorescence, ex339/em460 nm, NADH buffer; hits give high values; 1 = no-compound wells, NADH background; fluorescence fold increase at 10 µM; 5.5% of 65,000 active;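 active means at 10 µM, mean starting fluorescence two-fold or more over control wells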;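 further: signal is the first read of a kinetic run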
Spn PMK inh = blocks S. pneumoniae phosphomevalonate kinase. AID 539. purified PMK, PK/LDH-coupled NADH absorbance 340 nm. inhibition, % at 10 µM. 0.49% of 65,000 active;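 active means top-ranked compounds by inhibition in the single 10 µM screen, taking a fixed number of the strongest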
Hits are given with their value; n = inactive; x = no result shown; + = active, no number.

SMILES	Abs 340nm	Spn MK inh	NADH coupling	Spn DPM-DC inh	Fluor 339 460	Spn PMK inh
CC(C)(C)S(=O)(=O)c1ccc2nc3c(n2c1)CCCC3	n	n	n	x	3.9	n
Cc1c(O)ccc2c3c(c(=O)oc12)CCC(C)C3 (stereo unspecified)	n	n	n	x	3.7	n
COc1cc(S(=O)(=O)NCc2ccccc2)ccc1F	n	n	n	n	n	n
COc1ccc(CCn2c(N)c(C#N)c3nc4ccccc4nc32)cc1OC	n	n	n	n	n	n
CC(NC(=O)c1cccc(N2CCCC2=O)c1)c1ccc2c(c1)OCCO2 (stereo unspecified)	n	n	n	+	n	n
CCOC(=O)CSc1nnc(-c2nnc(SCC(=O)OCC)n2CC)n1CC	n	n	n	n	n	n
CC1CCCN(c2oc(-c3cccc4ccccc34)nc2C#N)C1 (stereo unspecified)	n	n	n	x	3.8	n
COCCCn1c(=NC(=O)c2ccc3c(c2)OCO3)c(C#N)cc2c(=O)n3cccc(C)c3nc21	n	n	n	n	n	n
COc1ccc(N(CC(=O)NCc2cccs2)S(=O)(=O)c2cccnc2)cc1	n	47	n	n	n	n
Cc1cc(C)c2cc(CN(CC3CCCO3)S(=O)(=O)c3ccc4c(c3)OCCO4)c(=O)[nH]c2c1 (stereo unspecified)	n	n	n	n	n	n
CCOc1cc2[nH]c(=O)n(CCCC(=O)NCc3ccco3)c(=O)c2cc1OCC	n	n	n	n	2.3	n
COc1ccc2cc(CN(Cc3cccnc3)S(=O)(=O)c3ccccc3)c(=O)[nH]c2c1	n	n	n	n	2	n
COC(=O)C1=C(C)NC2=C(C(=O)CCC2)C1c1coc2ccccc2c1=O (stereo unspecified)	n	n	n	n	n	n
O=C(NCc1ccccc1F)C1CCCN1C(=O)NCc1ccccc1 (stereo unspecified)	n	n	n	n	n	n
Nc1c(S(=O)(=O)c2cccs2)c2nc3ccccc3nc2n1/N=C/c1cccc(O)c1	n	n	n	x	4	n
CCOC(=O)C1=C(C)N(C)C(C)=C(C(=O)OCC)C1c1ccncc1	n	n	n	n	n	n
Nc1ccc2oc3ncccc3c(=O)c2c1	n	n	n	n	n	n
CC(C)OC(=O)c1c(NC(=O)c2cccs2)sc2c1CCCC2	n	n	n	x	2.2	n
O=c1cc(-c2ccco2)nc(-c2cccs2)o1	n	n	n	n	n	n
Cc1nc2ccc(N)cc2c(=O)n1Cc1ccc(Cl)cc1	n	n	n	x	3.7	n
Cn1c(C(=O)N2CCc3ccccc3C2)cc2c(=O)n3ccccc3nc21	n	n	n	x	5.05	n
O=C(CSC1=NCCS1)N1CCc2ccccc21	n	n	n	n	n	n
COc1ccc(S(=O)(=O)N(CCCN2CCCC2=O)Cc2cc3c(C)cc(C)cc3[nH]c2=O)cc1	n	n	n	n	n	n
N#Cc1c(-c2ccco2)nc(NCC2CCCO2)[nH]c1=O (stereo unspecified)	n	n	n	n	n	n
COc1cc(-c2nnc(-c3cccs3)o2)cc(OC)c1OC	n	n	n	n	2.5	n
SMILES	Abs 340nm	Spn MK inh	NADH coupling	Spn DPM-DC inh	Fluor 339 460	Spn PMK inh
Cn1c(=O)[nH]c(=O)c2c1nc(NC1CCCCC1)n2CCO	n	n	n	n	n	n
O=C(C1CCCN(c2ncccn2)C1)N1CCc2ccccc21 (stereo unspecified)	n	n	n	n	n	n
Cc1ccc(-c2nnc(N3CCOCC3)c3ccccc23)cc1S(=O)(=O)NCC1CCCO1 (stereo unspecified)	n	n	n	n	n	n
CCNC(=O)[C@@H]1CCCN1C(=O)[C@H](CCCN=C(N)N)NC(=O)[C@H](CC(C)C)NC(=O)[C@@H](CC(C)C)NC(=O)[C@H](Cc1ccc(O)cc1)NC(=O)[C@H](CO)NC(=O)[C@H](Cc1c[nH]c2ccccc12)NC(=O)[C@H](Cc1cnc[nH]1)NC(=O)[C@@H]1CCC(=O)N1	n	n	n	n	n	n
CCCCCNC(=O)CCCCn1c(=O)[nH]c2cc(OCC)c(OCC)cc2c1=O	n	n	n	n	2.13	n
CC(C)(C)c1ccccc1OCCCCCNCCO	n	44.0	n	n	n	52.0
Cc1cc(=O)oc2cc(OCc3ccc(S(=O)(=O)N4CCOCC4)cc3)ccc12	n	n	n	x	2.1	n
CCCOc1ccc(-c2nc(C#N)c(N3CCN(C)CC3)o2)cc1	n	n	n	x	3.87	n
O=C(NCc1ccccn1)c1coc(=O)c(Br)c1	n	n	n	x	2.37	n
